PubChem BioAssay (EPA / NIEHS)
Several values for one entry are separate records, joined by “and”; a condition that tells them apart may be missing. Identical values can stand only once. Records with an inconclusive call do not appear. Activity calls are given as the source filed them. How the source made its calls: active means hit-call score of the fitted dose curve at least 0.9, where 1 is the maximum; inconclusive means response in the unintended direction; inactive means score below 0.9.

Experiments:
[1] = target: human Phosphodiesterase 10 (PDE10), PDE10A (gene 10846) (UniProt Q9Y233); assay: NVS_ENZ_hPDE10: NovaScreen (NVS) Enzymatic Assay for human Phosphodiesterase 10 (PDE10) (AID 2283195)
Procedure, shortened: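 Biochemical single-readout PDE10A assay, cell-free, extracted protein. Compounds first screened at 25 uM in duplicate, hits then titrated to 50 uM max. Activity measured after 1 h; loss-of-signal fitted against DMSO negative control.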

[2] = target: human Matrix Metalloproteinase-9 (MMP9), MMP9 (gene 4318) (UniProt P14780); assay: NVS_ENZ_hMMP9: NovaScreen (NVS) Enzymatic Assay for human Matrix Metalloproteinase-9 (MMP9) (AID 2283190);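 further: cell-free recombinant MMP9 protease activity read by fluorescent substrate signal; active means inhibition seen as loss of fluorescence signal versus DMSO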
Procedure, shortened: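 Screening concentration 25 uM, duplicate wells, then dose series for confirmation. Cell-free enzymatic reaction measured by fluorescence intensity 1 h post-dosing; decreased signal versus DMSO taken as activity.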

[3] = target: Collagenase 3 (Homo sapiens) (UniProt P45452); assay: NVS_ENZ_hMMP13: NovaScreen (NVS) Enzymatic Assay for human Matrix Metalloproteinase-13 (MMP13) (AID 2283182)
Procedure: NVS_ENZ_hMMP13 is a biochemical, single-readout assay that uses extracted gene-proteins in a cell-free assay. Measurements were taken 1 hour after chemical dosing in a 96-well plate.NVS_ENZ_hMMP13 is one of one assay component(s) measured or calculated from the NVS_ENZ_hMMP13 assay. It is designed to make measurements of enzyme activity, a form of enzyme reporter, as detected with fluorescence intensity signals by Fluorescence technology.Data from the assay component NVS_ENZ_hMMP13 was analyzed into 1 assay endpoint. This assay endpoint, NVS_ENZ_hMMP13, was analyzed in the positive analysis fitting direction relative to DMSO as the negative control and baseline of activity. […] Furthermore, this assay endpoint can be referred to as a primary readout, because this assay has produced multiple assay endpoints where this one serves a enzymatic activity function. […]
Binding assays used specific radioligands (tritiated, iodinated) with non-radioactive competitive displacement ligands in agonist or antagonist protocols (as indicated) and various reference compounds and inhibitors to titrate specific binding to receptors and transporters. Most enzyme assays (CYPs, kinases, phosphatases, proteases, HDACs) used recombinant protein and specific substrates (fluorescence mostly, some colorimetric and radioactive) and inhibitors, followed by a biochemical separation of substrate and product. […]

[4] = target: human Matrix Metalloproteinase-3 (MMP3), MMP3 (gene 4314) (UniProt P08254); assay: NVS_ENZ_hMMP3: NovaScreen (NVS) Enzymatic Assay for human Matrix Metalloproteinase-3 (MMP3) (AID 2283185)
Procedure, shortened: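 Fluorescent substrate turnover by recombinant MMP3 read after 1 h, signal loss scored against DMSO. Compounds first run in duplicate at 25 uM single dose, then actives confirmed by concentration series.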

[5] = target: human Mitogen- and Stress-activated Protein Kinase-1 (Msk1), RPS6KA5 (gene 9252) (UniProt O75582); assay: NVS_ENZ_hMsk1: NovaScreen (NVS) Enzymatic Assay for human Mitogen- and Stress-activated Protein Kinase-1 (Msk1) (AID 2283187)
Procedure, shortened: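 Chemicals first run in duplicate at 25 uM, with actives followed up in singleton concentration series to 50 uM maximum. Enzyme activity came from substrate/product mobility-shift separation with fluorescence detection after 1 h incubation of the recombinant protein.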

[6] = target: human Phosphodiesterase 4A1 (PDE4A1), PDE4A (gene 5141) (UniProt P27815); assay: NVS_ENZ_hPDE4A1: NovaScreen (NVS) Enzymatic Assay for human Phosphodiesterase 4A1 (PDE4A1) (AID 2283191)
Procedure: NVS_ENZ_hPDE4A1 is a biochemical, single-readout assay that uses extracted gene-proteins in a cell-free assay. Measurements were taken 1 hour after chemical dosing in a 384-well plate.NVS_ENZ_hPDE4A1 is one of one assay component(s) measured or calculated from the NVS_ENZ_hPDE4A1 assay. It is designed to make measurements of enzyme activity, a form of enzyme reporter, as detected with fluorescence intensity signals by Fluorescence and electrophoretic mobility shift technology.Data from the assay component NVS_ENZ_hPDE4A1 was analyzed into 1 assay endpoint. This assay endpoint, NVS_ENZ_hPDE4A1, was analyzed in the positive analysis fitting direction relative to DMSO as the negative control and baseline of activity. Using a type of enzyme reporter, loss-of-signal activity can be used to understand changes in the enzymatic activity as they relate to the gene PDE4A. Furthermore, this assay endpoint can be referred to as a primary readout, because this assay has produced multiple assay endpoints where this one serves a enzymatic activity function. To generalize the intended target to other relatable targets, this assay endpoint is annotated to the esterase intended target family, where the subfamily is phosphodiesterase. […]

[7] = target: cAMP-dependent protein kinase catalytic subunit alpha (Homo sapiens) (UniProt P17612); assay: NVS_ENZ_hPKA: NovaScreen (NVS) Enzymatic Assay for human Protein Kinase A (PKA) (AID 2283192)
Procedure, shortened: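 Cell-free kinase activity read by fluorescence after mobility-shift separation of substrate and product, 1 h post-dosing. Single-concentration duplicate screen (25 uM) preceded singleton concentration series (top 50 uM); loss of signal versus DMSO.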

[8] = target: human Phosphodiesterase 5 (PDE5), PDE5A (gene 8654) (UniProt O76074); assay: NVS_ENZ_hPDE5: NovaScreen (NVS) Enzymatic Assay for human Phosphodiesterase 5 (PDE5) (AID 2283194)
Procedure, shortened: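 Screening began in duplicate at 25 uM, with actives taken into concentration-response. Enzyme activity of recombinant PDE5 toward its substrate was measured at 1 h by fluorescence mobility-shift detection, relative to DMSO controls.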

[9] = target: human Matrix Metalloproteinase-7 (MMP7), MMP7 (gene 4316) (UniProt P09237); assay: NVS_ENZ_hMMP7: NovaScreen (NVS) Enzymatic Assay for human Matrix Metalloproteinase-7 (MMP7) (AID 2283183)
Procedure, shortened: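 Compounds first tested at 25 uM in duplicate, then at up to 50 uM in concentration series if active. Protease activity measured by fluorescence intensity 1 h after dosing, with fitting relative to DMSO.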

[10] = target: human Matrix Metalloproteinase-2 (MMP2), MMP2 (gene 4313) (UniProt P08253); assay: NVS_ENZ_hMMP2: NovaScreen (NVS) Enzymatic Assay for human Matrix Metalloproteinase-2 (MMP2) (AID 2283184)
Procedure, shortened: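 Compounds first screened in duplicate at a single 25 uM, with actives followed up in concentration series. Recombinant human MMP2 cleaves a fluorogenic substrate; fluorescence taken at 1 h, inhibition fitted relative to DMSO.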

Chain of human Matrix Metalloproteinase-9 (MMP9), MMP9 (gene 4318) (P14780 whole entry, looked up): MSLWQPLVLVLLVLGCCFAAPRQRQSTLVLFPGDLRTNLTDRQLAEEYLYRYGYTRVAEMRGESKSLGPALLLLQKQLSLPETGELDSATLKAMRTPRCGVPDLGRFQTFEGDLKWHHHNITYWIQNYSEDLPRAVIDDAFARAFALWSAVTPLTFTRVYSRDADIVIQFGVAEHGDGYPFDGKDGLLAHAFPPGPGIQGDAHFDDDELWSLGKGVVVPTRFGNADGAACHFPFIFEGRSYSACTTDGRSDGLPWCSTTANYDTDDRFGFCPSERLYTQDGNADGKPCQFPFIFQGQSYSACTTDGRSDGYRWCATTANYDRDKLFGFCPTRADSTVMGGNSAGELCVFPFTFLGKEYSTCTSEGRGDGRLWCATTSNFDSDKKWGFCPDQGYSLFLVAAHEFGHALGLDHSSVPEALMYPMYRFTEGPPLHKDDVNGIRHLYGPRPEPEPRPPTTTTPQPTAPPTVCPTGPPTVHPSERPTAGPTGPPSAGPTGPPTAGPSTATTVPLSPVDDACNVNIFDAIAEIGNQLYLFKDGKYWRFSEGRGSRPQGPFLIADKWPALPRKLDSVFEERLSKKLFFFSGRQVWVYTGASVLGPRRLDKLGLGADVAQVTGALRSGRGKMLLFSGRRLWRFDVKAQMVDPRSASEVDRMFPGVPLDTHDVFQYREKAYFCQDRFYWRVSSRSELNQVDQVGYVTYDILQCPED
Chain of human Phosphodiesterase 10 (PDE10), PDE10A (gene 10846) (Q9Y233 whole entry, looked up): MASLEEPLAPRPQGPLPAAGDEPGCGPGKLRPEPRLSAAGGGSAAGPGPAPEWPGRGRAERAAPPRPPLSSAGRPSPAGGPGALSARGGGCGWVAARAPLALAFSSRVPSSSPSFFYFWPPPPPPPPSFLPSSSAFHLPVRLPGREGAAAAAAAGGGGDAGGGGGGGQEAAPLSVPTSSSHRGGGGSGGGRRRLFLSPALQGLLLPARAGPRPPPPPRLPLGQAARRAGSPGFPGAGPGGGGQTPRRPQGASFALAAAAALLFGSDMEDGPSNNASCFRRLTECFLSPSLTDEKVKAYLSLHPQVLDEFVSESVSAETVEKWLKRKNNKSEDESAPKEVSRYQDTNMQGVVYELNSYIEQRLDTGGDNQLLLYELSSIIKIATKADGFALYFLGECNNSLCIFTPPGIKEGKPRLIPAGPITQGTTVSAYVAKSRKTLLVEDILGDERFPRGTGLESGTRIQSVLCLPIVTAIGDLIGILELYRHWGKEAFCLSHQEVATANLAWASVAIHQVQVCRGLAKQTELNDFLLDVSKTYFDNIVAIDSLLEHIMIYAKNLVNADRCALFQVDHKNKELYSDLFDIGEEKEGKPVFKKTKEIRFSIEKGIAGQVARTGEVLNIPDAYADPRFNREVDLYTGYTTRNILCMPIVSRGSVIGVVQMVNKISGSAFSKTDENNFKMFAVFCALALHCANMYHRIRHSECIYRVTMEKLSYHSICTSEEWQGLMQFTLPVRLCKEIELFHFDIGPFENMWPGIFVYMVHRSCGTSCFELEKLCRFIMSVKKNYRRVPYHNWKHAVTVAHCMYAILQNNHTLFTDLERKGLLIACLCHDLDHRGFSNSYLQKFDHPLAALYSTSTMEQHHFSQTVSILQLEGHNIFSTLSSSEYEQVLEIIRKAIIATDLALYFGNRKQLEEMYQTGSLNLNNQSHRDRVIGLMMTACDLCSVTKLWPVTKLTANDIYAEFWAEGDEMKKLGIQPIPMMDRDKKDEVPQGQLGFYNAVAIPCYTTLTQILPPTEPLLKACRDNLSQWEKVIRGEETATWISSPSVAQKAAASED
Chain of human Mitogen- and Stress-activated Protein Kinase-1 (Msk1), RPS6KA5 (gene 9252) (O75582 whole entry, looked up): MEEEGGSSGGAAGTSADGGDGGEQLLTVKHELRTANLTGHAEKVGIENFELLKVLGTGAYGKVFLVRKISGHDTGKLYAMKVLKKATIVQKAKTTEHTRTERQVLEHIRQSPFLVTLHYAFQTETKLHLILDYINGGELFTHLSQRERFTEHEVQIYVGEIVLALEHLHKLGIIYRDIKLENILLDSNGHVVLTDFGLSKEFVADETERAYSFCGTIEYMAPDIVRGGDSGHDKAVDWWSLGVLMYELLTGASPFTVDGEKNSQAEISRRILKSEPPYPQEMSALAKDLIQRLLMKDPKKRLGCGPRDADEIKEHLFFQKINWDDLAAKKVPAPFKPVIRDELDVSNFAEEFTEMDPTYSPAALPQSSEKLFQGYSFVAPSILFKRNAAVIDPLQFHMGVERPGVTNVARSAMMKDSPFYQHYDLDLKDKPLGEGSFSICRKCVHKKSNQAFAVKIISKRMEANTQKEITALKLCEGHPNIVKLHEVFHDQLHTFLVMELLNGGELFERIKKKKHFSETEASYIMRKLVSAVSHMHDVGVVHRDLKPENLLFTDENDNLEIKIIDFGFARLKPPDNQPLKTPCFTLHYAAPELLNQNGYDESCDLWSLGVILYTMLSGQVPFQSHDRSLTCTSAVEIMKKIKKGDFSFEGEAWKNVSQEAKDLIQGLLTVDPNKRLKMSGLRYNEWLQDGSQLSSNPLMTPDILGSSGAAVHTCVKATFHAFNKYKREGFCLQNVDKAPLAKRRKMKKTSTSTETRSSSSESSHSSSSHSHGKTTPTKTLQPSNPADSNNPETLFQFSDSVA
Chain of human Phosphodiesterase 4A1 (PDE4A1), PDE4A (gene 5141) (P27815 whole entry, looked up): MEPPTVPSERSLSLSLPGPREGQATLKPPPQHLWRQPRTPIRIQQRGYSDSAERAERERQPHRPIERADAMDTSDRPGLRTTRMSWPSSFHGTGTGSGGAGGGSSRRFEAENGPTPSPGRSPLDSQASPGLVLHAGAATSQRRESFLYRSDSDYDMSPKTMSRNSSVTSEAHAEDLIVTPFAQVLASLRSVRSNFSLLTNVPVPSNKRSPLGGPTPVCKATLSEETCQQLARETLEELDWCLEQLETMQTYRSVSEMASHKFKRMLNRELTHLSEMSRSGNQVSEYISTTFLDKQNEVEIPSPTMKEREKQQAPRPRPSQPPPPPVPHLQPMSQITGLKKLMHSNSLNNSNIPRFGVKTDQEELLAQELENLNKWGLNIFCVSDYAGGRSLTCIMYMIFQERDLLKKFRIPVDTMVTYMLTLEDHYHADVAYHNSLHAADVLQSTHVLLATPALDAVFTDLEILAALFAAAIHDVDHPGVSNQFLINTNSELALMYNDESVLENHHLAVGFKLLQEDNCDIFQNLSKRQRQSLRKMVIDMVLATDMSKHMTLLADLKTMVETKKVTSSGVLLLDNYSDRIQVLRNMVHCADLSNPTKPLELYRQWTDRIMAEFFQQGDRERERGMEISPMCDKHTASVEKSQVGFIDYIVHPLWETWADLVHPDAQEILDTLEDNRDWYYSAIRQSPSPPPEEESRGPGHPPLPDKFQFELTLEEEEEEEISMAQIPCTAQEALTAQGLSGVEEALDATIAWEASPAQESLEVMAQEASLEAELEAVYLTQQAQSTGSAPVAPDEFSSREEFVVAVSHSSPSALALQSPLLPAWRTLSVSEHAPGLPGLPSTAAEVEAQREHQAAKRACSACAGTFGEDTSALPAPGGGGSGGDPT
Chain of human Matrix Metalloproteinase-2 (MMP2), MMP2 (gene 4313) (P08253 whole entry, looked up): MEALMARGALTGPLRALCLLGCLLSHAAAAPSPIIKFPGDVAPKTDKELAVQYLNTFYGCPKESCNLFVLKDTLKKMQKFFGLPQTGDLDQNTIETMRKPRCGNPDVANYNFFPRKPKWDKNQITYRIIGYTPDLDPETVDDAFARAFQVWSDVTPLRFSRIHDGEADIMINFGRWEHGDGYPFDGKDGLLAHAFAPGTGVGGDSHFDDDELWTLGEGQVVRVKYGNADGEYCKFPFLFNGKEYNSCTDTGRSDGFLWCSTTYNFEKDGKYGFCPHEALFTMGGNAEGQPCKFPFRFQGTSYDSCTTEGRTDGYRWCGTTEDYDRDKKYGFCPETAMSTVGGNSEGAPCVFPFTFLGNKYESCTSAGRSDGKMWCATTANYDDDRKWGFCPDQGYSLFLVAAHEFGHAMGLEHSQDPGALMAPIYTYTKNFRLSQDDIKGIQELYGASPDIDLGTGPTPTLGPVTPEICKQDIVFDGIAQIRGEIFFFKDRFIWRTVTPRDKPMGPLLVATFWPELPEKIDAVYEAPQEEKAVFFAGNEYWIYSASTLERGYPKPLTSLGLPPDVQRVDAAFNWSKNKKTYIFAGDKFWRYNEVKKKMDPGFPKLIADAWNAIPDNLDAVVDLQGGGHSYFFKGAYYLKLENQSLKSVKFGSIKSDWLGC
Chain of human Matrix Metalloproteinase-3 (MMP3), MMP3 (gene 4314) (P08254 whole entry, looked up): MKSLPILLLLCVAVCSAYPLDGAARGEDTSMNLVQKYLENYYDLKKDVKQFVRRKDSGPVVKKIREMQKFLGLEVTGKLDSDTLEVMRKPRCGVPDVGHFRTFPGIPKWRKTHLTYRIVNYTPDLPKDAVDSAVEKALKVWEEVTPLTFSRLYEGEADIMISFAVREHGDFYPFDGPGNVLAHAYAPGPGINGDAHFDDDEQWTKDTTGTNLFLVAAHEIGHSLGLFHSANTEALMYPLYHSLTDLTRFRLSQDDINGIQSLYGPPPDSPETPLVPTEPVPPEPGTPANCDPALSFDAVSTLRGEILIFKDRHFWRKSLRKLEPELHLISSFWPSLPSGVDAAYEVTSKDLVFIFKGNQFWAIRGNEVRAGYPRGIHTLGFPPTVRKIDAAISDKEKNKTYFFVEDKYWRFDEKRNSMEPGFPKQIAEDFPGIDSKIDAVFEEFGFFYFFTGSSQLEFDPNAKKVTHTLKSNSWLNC
Chain of human Matrix Metalloproteinase-7 (MMP7), MMP7 (gene 4316) (P09237 whole entry, looked up): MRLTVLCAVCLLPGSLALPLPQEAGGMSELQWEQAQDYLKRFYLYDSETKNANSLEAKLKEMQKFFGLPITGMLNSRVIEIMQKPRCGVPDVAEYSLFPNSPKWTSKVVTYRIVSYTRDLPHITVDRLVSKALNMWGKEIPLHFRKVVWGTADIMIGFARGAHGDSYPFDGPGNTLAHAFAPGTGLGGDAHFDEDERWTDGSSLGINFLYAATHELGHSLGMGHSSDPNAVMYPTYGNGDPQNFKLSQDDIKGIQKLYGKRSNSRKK

## CCOC(=O)CCCCCCCCC(=O)OCC
[1]
  outcome: inactive

## Cc1ccc(C(C)(C)O)cc1
[2]
  AC50: 4.24 µM (active)

## S=c1[nH][nH]c(=S)s1
[1]
  outcome: inactive

## COC(=O)c1ccc(C(=O)OC)cc1
[2]
  outcome: inactive

## CC1(C)[C@H](C=C(Cl)Cl)[C@H]1C(=O)OCc1cccc(Oc2ccccc2)c1
[1]
  AC50: 25 µM (active)

## O=C(c1ccc(OCCN2CCCCC2)cc1)c1c(-c2ccc(O)cc2)sc2cc(O)ccc12
[3]
  AC50: 17.4 µM (active)
[4]
  outcome: inactive
[5]
  AC50: 22.1 µM (active)
[6]
  outcome: inactive
[7]
  AC50: 16.7 µM (active)
[8]
  AC50: 4.96 µM (active)
[1]
  AC50: 25 µM (active)

## CCC(CC)CO
[1]
  outcome: inactive

## CCOC(=O)C(=O)OCC
[2]
  AC50: 4.5 µM (active)

## Nc1ccc(N)c([N+](=O)[O-])c1
[2]
  AC50: 4.96 µM (active) and 1.02 µM (active)

## OCCCO
[1]
  AC50: 16.1 µM (active)

## COc1ccccc1NC(=O)CC(C)=O
[1]
  AC50: 7.87 µM (active)

## CCCCOCCOCCO
[8]
  outcome: inactive

## CCCCCCCCCO
[2]
  AC50: 10.6 µM (active)

## OCCN1CCOCC1
[2]
  AC50: 4.96 µM (active)

## CCCOC(=O)CC
[2]
  AC50: 6.89 µM (active)

## CCO[Si](CCC#N)(OCC)OCC
[1]
  outcome: inactive

## CC(C)(C)c1cc(CCC(=O)OCCSCCOC(=O)CCc2cc(C(C)(C)C)c(O)c(C(C)(C)C)c2)cc(C(C)(C)C)c1O
[1]
  outcome: inactive

## Brc1cc(Br)cc(Br)c1
[1]
  outcome: inactive

## CC(C)(O)CCc1ccccc1
[2]
  outcome: inactive

## N#CCCNCCC#N
[1]
  outcome: inactive

## CCCCCCOC(C)=O
[1]
  outcome: inactive

## C=CCOCC(O)CO (centres undefined)
[2]
  AC50: 1.68 µM (active)

## C=CC(=O)OCC(CO)(COC(=O)C=C)COC(=O)C=C
[2]
  AC50: 10.5 µM (active)

## CC/C(=C(\c1ccccc1)c1ccc(OCCN(C)C)cc1)c1ccccc1
[3]
  AC50: 42.5 µM (active)
[9]
  outcome: inactive
[10]
  outcome: inactive
[5]
  outcome: inactive
[2]
  outcome: inactive
[6]
  AC50: 27.9 µM (active)
[7]
  outcome: inactive
[1]
  AC50: 22.9 µM (active)

## C=C(C)C(N)=O
[8]
  outcome: inactive

## CC(O)COCC(C)O (centres undefined)
[1]
  outcome: inactive
